High-throughput results deposited in PubChem by National Center for Advancing Translational Sciences (NCATS).
A selection: hits, their analogues and other compounds. The true share with any hit is near 12%.
Cycloheximide cs: affects cycloheximide protein synthesis inhibition readout, counter-screen; max response, %; hit rate 12% among 300,000; cell reporter, cycloheximide protein synthesis inhibition counterscreen; AID 2314; in the data active = max response mostly above about 13%, no sharp cut-off; inactive = mostly below about 14%; note: read at 38.3 µM for the half of the compounds with a filed dose; 0% is about no effect
SARS PLpro yeast: inhibitors of SARS-CoV papain-like protease in yeast. S. cerevisiae expressing SARS-CoV PLpro, growth rescue. Potency, µM (series often up to 32.9 µM), for the others: at the top dose activity, positive = growth rescue, hits mostly activators. hit rate 0.19% among 330,000. AID 485353; note: potency is the fitted concentration of half-maximal effect; 0% is about no effect; nearly all actives have a fitted effect of over 55% in size
Shiga inhibitor: inhibitors of Shiga toxin in Vero cells; hit rate 9.2% among 290,000; Vero cells, Shiga toxin protein synthesis inhibition reporter; inhibition, % at 38.7 µM; AID 2315; in the data active = inhibition mostly above about 28%, no sharp cut-off; inactive = mostly below about 43%; note: 0% is about no effect
NS1 function inh: influenza NS1 inhibition. Potency, µM (series often up to 46.1 µM), for the others: at the top dose activity, positive = more growth. hit rate 0.4% among 270,000; note: potency is the fitted concentration of half-maximal effect; actives are rising curves; nearly all actives have a fitted effect of over 50% in size
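S. cerevisiae expressing influenza A NS1, grown in glucose, washed, then diluted 1:100 into pH 6.0 -URA galactose medium with 23 nl compound. Growth recovery read as OD600; NS1-free strain serves as control.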
Active calls of the source: *; ? = inconclusive; . = not tested or not shown; + = active, no number. Unless noted, calls come from the whole dose curve.

SMILES	Cycloheximide cs	SARS PLpro yeast	Shiga inhibitor	NS1 function inh
CCNC(=O)c1ccc(-n2nc(C(F)(F)F)c3c2CCCC3)cc1	-3	-2%	-11	-13%
CCOc1cccc(-c2nc3cc(C)ccc3o2)c1	31*	4%	63	-9%
O=C(NCCc1cccc(F)c1)C1CCC(=O)N(CCCc2ccccc2)C1 (stereo not given)	7	3%	2	-4%
CCOC(=O)/C=C/C(=O)Nc1ccccc1C(=O)NC1CCCCC1	-3	-19%	4	0%
Cc1ccc(CNC(=O)CN(c2ccc(C)cc2)S(=O)(=O)c2c(C)n[nH]c2C)cc1	-1	2%	-9	-4%
O=[N+]([O-])c1ccc(-c2cnc3ccccc3n2)cc1	26*	1%	32*	-4%
CSc1ccc(C(=O)/C=C/c2ccc(N)cc2)cc1	55*	-13%	77*	-32%
O=C(O)c1cccc(S(=O)(=O)N2CCN(C(c3ccccc3)c3ccccc3)CC2)c1	6	0%	-2	.
CCC(C)N=C1Sc2nc3ccc(C)cc3cc2CN1CCOC (stereo not given)	5	6%	-3	.
O=C(CN1CCN(Cc2ccccc2)CC1)Nc1ccccc1	1	2%	-3	14%
Oc1ccc(C=Nc2cccc3ccccc23)c(O)c1	14*	1%	30	29%
Cc1n[nH]c(C)c1CN(C)C(=O)c1cc(COc2ccc(F)c(F)c2)on1	10	-3%	11	18%
CSc1ccc(/C=C/C(=O)c2ccc(NC(=O)C(C)C)cc2)cc1	4	-6%	2	-3%
CC(C(=O)NC(=O)NC1CCCCC1)N1CCN(c2ccc(O)cc2)CC1 (stereo not given)	.	0%	.	.
O=C(O)/C=C\C(=O)Nc1cccc(C(=O)Nc2cccc(O)c2)c1	28*	0%	77*	-1%
Cn1cc(Br)c(C(=O)N/N=C/c2cc3c(cc2Cl)OCO3)n1	24*	-11%	55	-1%
O=C(Nc1ccc2ccccc2c1)c1ccc(NS(=O)(=O)c2ccc(Br)s2)cc1	36*	2%	46*	4%
CC(C)(C)c1ccc(O)c(CN(Cc2cc(C(C)(C)C)ccc2O)c2ccccc2)c1	.	.	.	3%
O=C(CCC(=O)c1cccs1)c1cccs1	40*	-1%	34*	11%
Cc1cccc(Cl)c1NC[C@H](O)CN1CCN(C)CC1	.	.	.	-8%
CN(C)c1ccc(N/C=C/C(=O)C(C)(C)C)cc1	60	-15%	148*	-1%
Oc1ccc(Br)cc1/C=N/Nc1ncc(-c2ccccc2)cn1	-3	-2%	-17	4%
COc1ccccc1C1(CC(=O)O)CCOC(C(C)C)C1 (stereo not given)	-2	-4%	-10	7%
CSc1ccccc1NC(=O)C(=O)c1c[nH]c2ccccc12	42*	-2%	117*	.
Cn1c(SCc2ccccc2)nnc1-c1cccs1	32*	0%	81*	-38%
SMILES	Cycloheximide cs	SARS PLpro yeast	Shiga inhibitor	NS1 function inh
CCOC(=O)c1c(C)c(C(=O)NCc2cccnc2)c(C)n1CC	-3	-1%	1	-1%
Cc1cccc(-c2nc(NCCCN3CCOCC3)c3ccccc3n2)c1	7	-8%	-3	11%
Cc1cc(NS(=O)(=O)c2cccc([N+](=O)[O-])c2)no1	-4	-2%	-9	-4%
COc1ccc(OCC(=O)NC2CC(C)(C)NC(C)(C)C2)cc1	31*	10%	59	6%
Cc1csc(NC(=O)CSc2nsc(SCC(=O)Nc3nc(C)cs3)c2C#N)n1	41*	-1%	117*	14%
COc1cccc(/C=N/Nc2ncnc(N)c2[N+](=O)[O-])c1OC	35*	2%	73*	4%
CN(Cc1cnccn1)C(=O)C1CCC(=O)N(CCc2ccccc2)C1 (stereo not given)	-3	7%	-5	13%
CC(=O)c1cc(C#N)c(SCc2ccccc2)nc1C	32*	-7%	31	-63%
COCCC(=O)N1CCC(Oc2ccc(C(=O)N3CCCCC3CCO)cc2)CC1 (stereo not given)	17	-6%	11	12%
COc1cccc(CN(C)C(=O)Cc2c[nH]c3ccccc23)c1	20*	-3%	23	8%
COc1ccc(NC(=O)/C(C#N)=C/c2ccc(-c3ccc(Cl)c(C(=O)O)c3)o2)cc1	-1	2%	-11	13%
CCc1cc(CNC(=O)CCc2nnc(Cc3cccc(C)c3)o2)on1	8	0%	71*	1%
Cc1ccc(CN2CCNC(=O)C2CC(=O)N(C)C2CCCCC2)cc1 (stereo not given)	-5	-6%	-5	15%
Cc1cc(C)c2c(N)c(C(=O)Nc3ccc([N+](=O)[O-])cc3)sc2n1	20*	-3%	42*	4%
Cc1cc(C)c2c(N)c(C(=O)c3ccccc3)sc2n1	1	1%	-2	-1%
COc1c(O)ccc(/C=N\NC(=O)c2ccc3c(c2)OCO3)c1[N+](=O)[O-]	14	-5%	11	16%
COCC(=O)Nc1cc(C(=O)NCC(C)C)ccc1Cl	-2	23%	1	11%
COc1ccc(NC(=O)c2cc3ccccn3n2)cc1	40*	-10%	159	-101%
COc1ccc2cc3cc(C(=O)N4CCCCC4C)oc3nc2c1 (stereo not given)	34*	?	64*	6%
O=C(c1ccc(F)cc1)c1cnc(Nc2ccccc2)s1	23*	3%	75*	-3%
CCN1CCN(Cc2ccc(NC(=O)Nc3ccc(OC)cc3)cc2)CC1	21*	5%	42*	2%
O=C(Cn1nnc2ccccc21)Nc1ccc([N+](=O)[O-])cc1	-3	1%	-12	1%
Clc1cccc(Cl)c1C[n+]1ccc2ccccc2c1	0	-1%	3	-1%
CC(=O)NNc1ncnc2ccccc12	8	?	3	-3%
CC(O)CN1CC(O)=C(c2nc3ccccc3s2)C1=N (stereo not given)	17*	1%	21	.
SMILES	Cycloheximide cs	SARS PLpro yeast	Shiga inhibitor	NS1 function inh
Cc1ccc(OCCc2csc(N)n2)cc1	34*	-1%	54*	.
CCCOc1ccc(CC2CCC(=O)NC2=O)cc1 (stereo not given)	-4	-33%	-9	-1%
O=C(CC1NCCc2ccccc21)Nc1ccccc1Cl (stereo not given)	26*	1%	39	.
Cc1cc(Cl)c2oc(C(=O)N(CCO)Cc3ccccc3)c(C)c2c1	21*	5%	64*	-20%
COc1ccccc1NC(=S)NNC(=O)c1ccc(Cl)cc1Cl	31*	18%	51*	-27%
COc1ccc(CC(=O)N2CCC(c3ccccc3)C2)cc1 (stereo not given)	23*	0%	56*	-6%
CC(C)(C)c1ccccc1NC(=O)COC(=O)CN1C(=O)NC2(CCCC2)C1=O	.	2%	.	.
CCc1ccc(CN(C)C(=O)c2cc(COc3cccc(C(F)(F)F)c3)on2)nc1	14	-4%	39	-110%
CCOc1ccc(-c2nonc2NC(=O)c2ccco2)cc1OCC	18	0%	36*	5%
O=C(NCCCN1CCOCC1)c1cc2c(s1)CCCC2	10	1%	49	7%
COc1ccc(C(NC(=O)/C=C\c2ccco2)c2ccc(OC)c(OC)c2)cc1 (stereo not given)	25*	-6%	105*	15%
c1ccc(-n2cnc3cc(NCc4cccs4)ccc32)cc1	88*	5%	77*	-59%
COc1cc(OC)cc(-c2c(-c3cccs3)c3cc(-c4ccc(N(C)C)nc4)ccc3n2C)c1	.	1%	.	.
